eIF4E-4G inh: blocks eIF4E binding to eIF4G; P63073+Q04637; TR-FRET eIF4E-eIF4GI(517-606) binding, 2 h; inhibition, % at 21.7 µM; hit rate 0.37% among 220,000; AID 782;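 active = inhibition above about 30%, limit read from the data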;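 also: 0% = full FRET control wells and 100% = background wells lacking eIF4GI fragment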
Target sequence (P63073 whole entry, looked up, the tested form may be a part): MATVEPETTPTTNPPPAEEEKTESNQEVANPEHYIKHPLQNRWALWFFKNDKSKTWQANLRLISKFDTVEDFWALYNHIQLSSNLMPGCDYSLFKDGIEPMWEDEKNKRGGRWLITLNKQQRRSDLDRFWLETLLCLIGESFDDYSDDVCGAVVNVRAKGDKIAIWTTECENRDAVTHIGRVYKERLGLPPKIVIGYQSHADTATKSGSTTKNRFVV
Target sequence (Q04637 whole entry, looked up, the tested form may be a part): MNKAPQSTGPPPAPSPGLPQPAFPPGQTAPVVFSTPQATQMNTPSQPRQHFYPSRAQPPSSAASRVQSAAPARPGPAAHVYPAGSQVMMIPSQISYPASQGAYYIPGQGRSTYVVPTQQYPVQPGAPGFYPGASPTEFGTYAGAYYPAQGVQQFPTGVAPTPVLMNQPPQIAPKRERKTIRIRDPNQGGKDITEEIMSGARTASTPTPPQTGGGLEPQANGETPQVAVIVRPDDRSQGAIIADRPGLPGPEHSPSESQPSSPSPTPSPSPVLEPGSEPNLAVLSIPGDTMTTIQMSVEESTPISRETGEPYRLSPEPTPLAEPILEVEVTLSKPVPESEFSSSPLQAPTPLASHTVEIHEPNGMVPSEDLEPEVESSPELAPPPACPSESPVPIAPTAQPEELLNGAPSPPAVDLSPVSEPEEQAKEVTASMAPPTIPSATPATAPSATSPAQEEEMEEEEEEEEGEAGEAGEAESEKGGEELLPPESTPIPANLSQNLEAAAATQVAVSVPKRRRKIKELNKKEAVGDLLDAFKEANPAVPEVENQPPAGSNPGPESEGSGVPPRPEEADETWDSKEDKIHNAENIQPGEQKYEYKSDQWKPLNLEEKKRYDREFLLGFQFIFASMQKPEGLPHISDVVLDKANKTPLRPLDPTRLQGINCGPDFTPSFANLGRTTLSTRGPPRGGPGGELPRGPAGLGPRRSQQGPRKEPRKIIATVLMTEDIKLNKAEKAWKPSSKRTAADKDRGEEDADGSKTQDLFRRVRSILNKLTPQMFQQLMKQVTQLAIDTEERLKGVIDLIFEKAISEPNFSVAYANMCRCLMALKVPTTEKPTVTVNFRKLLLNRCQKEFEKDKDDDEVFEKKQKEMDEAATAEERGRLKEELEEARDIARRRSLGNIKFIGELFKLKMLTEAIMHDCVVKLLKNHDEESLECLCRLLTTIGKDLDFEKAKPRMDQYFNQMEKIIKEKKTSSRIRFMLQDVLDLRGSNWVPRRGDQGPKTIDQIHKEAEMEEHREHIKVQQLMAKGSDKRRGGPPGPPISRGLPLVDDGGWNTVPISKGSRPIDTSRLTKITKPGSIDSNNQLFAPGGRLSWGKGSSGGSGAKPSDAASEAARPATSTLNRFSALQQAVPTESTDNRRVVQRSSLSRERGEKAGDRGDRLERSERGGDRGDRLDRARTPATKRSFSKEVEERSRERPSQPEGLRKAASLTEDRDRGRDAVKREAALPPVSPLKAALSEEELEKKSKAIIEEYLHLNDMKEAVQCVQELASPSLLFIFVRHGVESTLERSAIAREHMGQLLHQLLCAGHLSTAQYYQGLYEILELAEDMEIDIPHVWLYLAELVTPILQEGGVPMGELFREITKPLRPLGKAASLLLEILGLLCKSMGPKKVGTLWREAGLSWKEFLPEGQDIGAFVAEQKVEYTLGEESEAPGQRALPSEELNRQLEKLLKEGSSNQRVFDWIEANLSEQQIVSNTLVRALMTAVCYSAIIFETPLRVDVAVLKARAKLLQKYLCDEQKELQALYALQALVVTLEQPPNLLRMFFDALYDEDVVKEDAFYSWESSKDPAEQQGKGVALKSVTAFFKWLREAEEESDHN
PABP FP inh: blocks human PABP binding to poly(A) RNA; fluorescence polarization; P11940; hit rate 1% among 290,000; inhibition, % at 35 µM;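 also: calls also rest on retests at 20 µM and on dose response follow-up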
PERK inh: blocks human PERK kinase; Q9NZJ5; inhibition, % at 5.6 µM; hit rate 0.17% among 220,000; CHO PERK-DD fusion, SEAP luminescence translation reporter;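 active = inhibition above the mean inhibition of all tested compounds plus 3 SD, set separately per screening campaign, cut at about 2.9% in these data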;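 also: PERK kinase domain activated by AP20187 dimerizer at 100 nM; 0% = DMSO with dimerizer and 100% = rapamycin at 8.4 µM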
eIF4H inh: inhibitors of RNA binding by human eIF4H; Q15056; hit rate 0.94% among 290,000; eIF4H fluorescence polarization binding assay; inhibition, % at 35 µM; AID 2012;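 also: calls also rest on retests at 20 µM and on dose response follow-up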
PABP1 MLLE inh: inhibitors of microRNA-mediated deadenylation, human PABP1 MLLE binding; GST-MLLE / FITC-PAM2 fluorescence polarization; inhibition, % at 20 µM; hit rate 0.36% among 360,000; AID 588489; in the data active = inhibition above about 35%, passing the limit was not always enough;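 also: plate controls were DMSO wells with GST-MLLE for no effect and wells lacking GST-MLLE protein for full effect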
The depositor's hits bear a star; ? = inconclusive; . = no result given; + = active, no number; [ ] = remark or other dose. Rows were chosen to be rich in hits. Some 1.6% of all compounds tested hit in one or more screens of this group. Unless noted, no rule for the calls is given here.

SMILES | eIF4E-4G inh | PABP FP inh | PERK inh | eIF4H inh | PABP1 MLLE inh
COc1ccc(CN(CC(=O)NC(C)C)C(=O)CCC(=O)Nc2nccs2)cc1 | . | 0 | . | -5 | -4
CCOC(=O)CSC1=C(C#N)C(c2ccccc2F)C(C(C)=O)=C(C)N1 (stereo not drawn) | 0 | ? | -1 | 50* | -42
CCOC(=O)Cc1c[nH]c(=S)[nH]c1=O | 5 | 2 | 1 | -3 | 40*
Cc1cc(C(=O)COC(=O)c2ccc(O)cc2O)c(C)n1C(C)C | . | . | . | . | 4
Cc1cccc(NC(=O)CN2C(=O)N/C(=C/c3ccc(C)s3)C2=O)c1 | 0 | -7 | 0 | ? | -99
COc1ccc(CN(CCNC(=O)CCCCC(=O)NCCN(Cc2ccc(OC)cc2)C(C)C)C(C)C)cc1 | . | . | . | . | -3
S=c1[nH]nc(-c2cccnc2)n1/N=C/C=C/c1ccco1 | -1 | 72 | 0 | 96* | -15
CC1=C(C#N)c2nc(N)c(C#N)c(C)c2/C1=C\c1ccc(-c2ccccc2C(=O)O)o1 | 12 | 65* | 1 | 86* | -4
O=C1c2ccccc2C(=O)N1/N=C/c1ccc(O)c(O)c1O | 98* | 68* | 0 | 98* | 33
COc1ccc(-c2ccc(SCC(=O)Nc3nnc(C)s3)nn2)cc1 | 2 | 14* | 1 | 55* | -7
CC(=NOC(=O)c1ccc(F)cc1)c1nccs1 | . | . | . | . | 6
O=C(O)CN1C(=O)/C(=C\c2cc(Br)ccc2OCc2ccccc2F)SC1=S | . | 16 | . | 2 | 30
Cc1cc(C)c(NC(=O)C(C)(C)C)c(Cl)c1 | -8 | 5 | -1 | 2 | 2
CC(C)(C)OC(=O)C[C@H]1C/C=C\C[C@H](CC(=O)N[C@H](CO)Cc2ccccc2)C(=O)N2CCC[C@H]2COC1=O | . | . | . | . | -17
CS(=O)(=O)N1N=C(c2ccco2)CC1c1ccccc1 (stereo not drawn) | 4 | -6 | 1 | -1 | 3
O=c1[nH]ncc(N/N=C\c2ccncc2)c1Cl | -1 | -1 | 1 | -9 | 0
Cc1cnc(NC(=O)CC2OC(=O)c3ccccc32)s1 (stereo not drawn) | . | . | . | . | 4
CC(C)CC(C(=O)Nc1cccc(O)c1)N1C(=O)c2ccccc2C1=O (stereo not drawn) | . | 8 | . | -3 | 5
CCCCN(C(=O)C1CSC2(C)CCC(=O)N12)c1c(N)n(CC(C)C)c(=O)[nH]c1=O (stereo not drawn) | . | . | . | . | -8
CCCCn1c(NC(=O)c2ccc(Br)o2)c(S(=O)(=O)c2ccccc2)c2nc3ccccc3nc21 | 17 | 67* | -1 | 56* | -1
CCC(=O)Nc1ccc(C(=O)CSc2nnc(-c3ccccc3F)n2C2CC2)cc1 | 0 | -4 | -1 | 73* | 7
Cc1c(C(=O)O)cccc1-n1c(C)cc(C=O)c1C | 0 | -8 | 0 | 72* | -6
COc1ccc(Cn2c3ccc(OC)cc3c3nc4ccccc4nc32)cc1 | -5 | -6 | 1 | ? | 137
CCn1c(C2CC(=O)N(Cc3ccccc3)C2)nc2ccccc21 (stereo not drawn) | 52*[fluorescence artefact?] | -1 | 0 | -7 | 3
N#C/C(=C(/O)CCl)c1nc2ccccc2[nH]1 | 12 | + | 1 | ? | -15
SMILES | eIF4E-4G inh | PABP FP inh | PERK inh | eIF4H inh | PABP1 MLLE inh
O=C(NNS(=O)(=O)c1ccc([N+](=O)[O-])cc1)C(=O)Nc1cccc(C(=O)O)c1 | . | 9 | . | 60* | 33
Cc1cc(C)cc(C(=O)NCC(=O)N2CCC(C(N)=O)CC2)c1 | . | . | . | . | 9
O=C(NNc1ccccc1F)c1ccccc1 | 2 | 10 | 5.0* | 21 | 7
O=C(COc1ccccc1)Nc1nc(-c2ccncc2)cs1 | . | 33 | . | -10 | 35*
O=C(OC1CCCCC1)c1ccc2c(c1)C1C=CCC1C(C(=O)O)N2 (stereo not drawn) | 62*[fluorescence artefact?] | + | 0 | 93* | .
Cc1ccc(-n2c(C)nc3oc4ccccc4c(=O)c3c2=O)cc1 | 12 | 80* | 0 | 40* | -32
Nc1ccc2nn(-c3cccc4ccccc34)nc2c1 | 14 | 16 | 1 | 91* | -22
CCOC(=O)c1ccc(N=c2sc(C(=O)OC)cc(=O)n2Cc2ccc3c(c2)OCO3)cc1 | 2 | -6 | 1 | -1 | -5
COc1cc(S(=O)(=O)Nc2ccc3c(c2)C(=O)N(C)C3=O)ccc1NC(C)=O | . | . | . | . | 20
CCc1noc(C)c1C(=O)N1CCN(S(=O)(=O)c2ccccc2C(F)(F)F)CC1 | . | . | . | . | 88*
Cc1ccc(SC[C@H](C)CN2CC[C@H](C)CCC2=O)cc1 | . | 12 | . | -1 | 1
CC(C)CC(=O)N1CCN(Cc2cccc(F)c2)CC1 | 72* | 4 | 0 | -3 | 1
C=CCn1c(SC(F)F)nc2scc(-c3ccco3)c2c1=O | . | 10 | . | -11 | -5
CCN(CC)CCCN1C(=O)C(=O)/C(=C(/O)c2ccc(C)cc2)C1c1ccccn1 (stereo not drawn) | -2 | 56* | 0 | 3.1* | -2
C[C@@H]1CN([C@@H](C)CO)C(=O)CCCn2nncc2CO[C@@H]1CN(C)S(=O)(=O)c1ccc(F)cc1 | . | . | . | . | -8
COc1ccc(NC(=O)c2cccc(S(=O)(=O)N3CCOCC3)c2)cn1 | 2 | 70* | -1 | 73* | 19
Oc1ccc(C(=S)N2CCCCCC2)cc1 | 2 | -4 | 0 | -2 | 37*
CCOC(=O)C1CCN(C(=O)NS(=O)(=O)c2ccc(C)cc2)CC1 | -2 | 55* | 0 | 3.0* | 3
CCN1CCC(=NNC(=O)c2ccco2)CC1 | 8 | 1 | 1 | 8 | -8
Cc1nc(N2CCN(c3ccccc3O)CC2)c2c(-c3ccccc3)csc2n1 | . | 71* | . | 100* | -10
Oc1ccc(Br)cc1C=Nc1ccc2c3c(cccc13)CC2 | 2 | 3.5* | 0 | 100* | 12
O=C(O)c1ccc2c(c1)[C@@H]1C=CC[C@@H]1[C@H](c1ccccn1)N2 | . | . | 1 | . | 42*
N#Cc1ccc(OCC(=O)NNC(=S)NC2CCCCC2)cc1 | . | . | . | . | -32
Cn1nnc(NC(=S)NC(=O)c2ccc3ccccc3c2)n1 | . | . | . | . | 49*
O=C(O)c1ccc(N2C(=O)c3cccc4c(C(=O)O)ccc(c34)C2=O)cc1 | 9 | + | 0 | 96* | -17
COc1cc(OC)c(OC)cc1/C=N/Nc1nc2ccccc2[nH]1 | 0 | -4 | 0 | 3 | -76
COC(=O)c1cc(C(=O)OCC(=O)c2ccc3c(c2)NC(=O)CO3)cc([N+](=O)[O-])c1 | . | . | . | . | 1
Cc1oc(/N=C/c2ccc(O)cc2O)c(C#N)c1C | 1 | -7 | 0 | ? | 32
O=C(NCC1CCCO1)c1cc2nc(-c3ccco3)cc(C(F)(F)Cl)n2n1 (stereo not drawn) | . | 53* | . | 83* | 8
